Reference: PubChem BioAssay (NCI)
About 83,000 compounds went through this panel and 20% of them were active in at least one assay; those are over-represented in the sample as a whole.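 Single-concentration screen, 48 h exposure, 96-well plates. Endpoint: percent growth. Below 10 = active.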 A number with no mark means an inactive call. Active and inactive are the calls of the source.

Experiments:
Test in all cases: NCI-60 one-dose screen, 48 h (100 = growth as untreated, 0 = no growth, -100 = all killed)
Details in all cases: 10 µM unless noted
T-47D breast = tested on: T-47D breast
BT-549 breast = tested on: BT-549 breast
MDA-MB-435 melanoma = tested on: MDA-MB-435 melanoma
SW-620 colon = tested on: SW-620 colon
MCF7 breast = tested on: MCF7 breast
HCT-116 colon = tested on: HCT-116 colon
HCC-2998 colon = tested on: HCC-2998 colon
KM12 colon = tested on: KM12 colon

| Structure (SMILES) | growth (T-47D breast) | growth (BT-549 breast) | growth (MDA-MB-435 melanoma) | growth (SW-620 colon) | growth (MCF7 breast) | growth (HCT-116 colon) | growth (HCC-2998 colon) | growth (KM12 colon) |
| --- | --- | --- | --- | --- | --- | --- | --- | --- |
| CCCCOc1ccc(S(=O)(=O)N2CCN(c3nc(C)cc(N4CCOCC4)n3)CC2)cc1 | 55.9% | -6.76% (active) | 6.06% (active) | 28.9% | 76.9% | -1.17% (active) | 33% | 4.03% (active) |
| NCCNC(=O)c1cccc(COc2ccccc2NC(=O)c2cc(Cl)c(Cl)[nH]2)c1 | 89.2% | 105% | 101% | 111% | 77.7% | 86.1% | 106% | 101% |
| Cc1nc(/N=C(N)/N=C(\N)c2cccc(Br)c2)sc1C | 56.4% | 84.7% | 10.8% | 33% | 13.2% | 25.4% | 64.9% | 37.4% |
| CCCCCC[n+]1ccc(SCC(=O)n2ccc3ccccc32)c2ccccc21 | 59.1% | 73.2% | 101% | 92.1% | 75.6% | 73.2% | 92.8% | 84.3% |
| CCS(=O)(=O)Nc1ccc(C(=O)CC2(O)C(=O)Nc3ccccc32)cc1 (stereo not drawn) | 89.1% | 116% | 108% | 103% | 92.3% | 104% | 100% | 101% |
| Cc1ccc2c(n1)C(=O)C(Cl)=C(Nc1ccc(C(C)C)cc1)C2=O | -47% (active) | 91.9% | -81.2% (active) | -22.8% (active) | -56.3% (active) | -70.8% (active) | 3.71% (active) | 57.8% |
| Nc1ccc(Nc2ncnc3sc4c(c23)CCN(Cc2ccccc2)C4)cc1 | 102% | 101% | 102% | 99.7% | 84.5% | 96.9% | 105% | 104% |
| CCC1=Cc2c(OC)cccc2OC12C=Cc1c(OC)cccc1O2 (stereo not drawn) | 46.8% | 46.6% | -18.8% (active) | 30% | 10.8% | 8.84% (active) | 2.34% (active) | 12.4% |
| Cc1ccc(-c2nc(SCC(=O)c3ccccc3)nc(Nc3ccc(S(N)(=O)=O)cc3)c2C#N)cc1 | 83.9% | 73.8% | 47% | 83.8% | 65.1% | 35.9% | 106% | 72.8% |
| Cc1ccc2c(n1)C(=O)C(Cl)=C(Nc1cc(C(F)(F)F)cc(C(F)(F)F)c1)C2=O | -9.18% (active) | 115% | 93.8% | 2.41% (active) | -24.9% (active) | 42% | 96.5% | 97% |
| CC1(C)CC[C@]23CC[C@]4(C)[C@H](CC[C@@H]5[C@@]6(C)CC[C@H](NCO)C(C)(C)[C@@H]6CC[C@]54C)[C@H]2[C@H]1OC3 | 44.2% | 98.5% | 38.8% | -73.5% (active) | 1.96% (active) | -9.59% (active) | -24% (active) | -0.242% (active) |
| CC(=O)OCCCCN1C=C/C(=C\C(=O)n2ccc3ccccc32)c2ccccc21 | 92.7% | 113% | 106% | 98.4% | 90.4% | 103% | 112% | 97.7% |
| CN1CCN(CCCCCC(=O)Nc2nc(-c3cccc(NS(=O)(=O)c4cccc5c(N(C)C)cccc45)c3)cs2)CC1 | 72.3% | 90.7% | 52.1% | 92.8% | 14.8% | 51.6% | 83.7% | 79.6% |
| CNC(=O)c1cc(-n2ccc3cc(NC(=O)Nc4ccc(N5CCN(C)CC5)c(C(F)(F)F)c4)ccc32)ccn1 | 87.4% | 95.1% | 22.5% | 21.5% | -23.9% (active) | -17.4% (active) | 92.3% | 30.5% |
| Brc1cccc(-c2cc(-c3cnc4c(c3)OCCO4)n[nH]2)c1 | 40.2% | 67.3% | -29.3% (active) | 25.3% | 10% | 27.4% | 46.7% | 41.6% |
| CCOC(=O)c1ccc(NC2=CC(=O)C(C)=C(C)C2=O)cc1 | 43.2% | 91.1% | 44.2% | 101% | 62.7% | 56.5% | 101% | 46.1% |

| Structure (SMILES) | growth (T-47D breast) | growth (BT-549 breast) | growth (MDA-MB-435 melanoma) | growth (SW-620 colon) | growth (MCF7 breast) | growth (HCT-116 colon) | growth (HCC-2998 colon) | growth (KM12 colon) |
| --- | --- | --- | --- | --- | --- | --- | --- | --- |
| O=C(CSc1nc2ccccc2c(=O)n1-c1ccccc1)N/N=C/c1ccc(Oc2ccc(Br)cc2)cc1 | 82.4% | 73.1% | 80.8% | 29.6% | 68.9% | 7.81% (active) | 87.1% | 76.3% |
| CC(C)(C)Nc1nc2c(OCCc3ccccc3)cccn2c1-c1cccc(Oc2ccccc2)c1 | 8.72% (active) | -11% (active) | 19.9% | 23.5% | 4.96% (active) | 4.13% (active) | 21.3% | 14% |
| CN1CCN(Cc2ccc(NC(=O)c3cncc(C#Cc4cnc(N)nc4)c3)cc2C(F)(F)F)CC1 | 19% | 38.5% | 12.9% | 10.4% | 27.6% | 3.4% (active) | 42.5% | 9.4% (active) |
| NC1[C@H]2CN(c3cnc(C(=O)Nc4cc(F)cc5cccnc45)cn3)C[C@@H]12 (stereo partly drawn) | 32.4% | 91.8% | 90% | 47.6% | 6.12% (active) | 10.7% | 84.3% | 87.4% |
| Cc1cc2nc3c4cc(C#N)ccc4n(CCN(C)C)c3nc2cc1C | 20.2% | -28.3% (active) | -27.4% (active) | -9.39% (active) | 2.34% (active) | -33.3% (active) | -73% (active) | -3.36% (active) |
| O=C(COc1ccc(/C=C2\C(=O)Nc3ccc(F)cc32)cc1)Nc1ccccc1 | 97.7% | 116% | 98.6% | 103% | 89.8% | 69% | 101% | 97.8% |
| O=C(/C=C/Nc1ccc(S(=O)(=O)Nc2ncccn2)cc1)c1ccc(N=Cc2c(O)[nH]c3ccccc23)cc1 | 93.1% | 101% | 100% | 112% | 87.4% | 111% | 109% | 37.3% |
| O=c1oc2ccc(-c3ccc(F)cc3F)cc2c(=O)n1-c1ccc(Br)cc1F | 5.88% (active) | 30.9% | 66.9% | 79.3% | 58.5% | 57.3% | 81.5% | 61.4% |
| NS(=O)(=O)c1ccc(Nc2nc(N/N=C/c3ccc4c(c3)OCO4)nc(Nc3ccccc3)n2)cc1 | 54.7% | 76.7% | 59.2% | 49.8% | 18.7% | 36.7% | 23.2% | 70.4% |
| Cc1ccc(NC2=C(Cl)C(=O)c3nc(C)ccc3C2=O)c(C)c1 | -46.1% (active) | 62.9% | -90% (active) | -29.4% (active) | -64.4% (active) | -67.7% (active) | 64.6% | 44.9% |
| C=C(C=O)[C@@H]1CC[C@]2(C(=O)O)CC[C@]3(C)C(CC[C@@H]4[C@@](C)(CCC#N)[C@H](C(=C)C=O)CC[C@]43C)[C@@H]12 (stereo partly drawn) | 28.1% | 28.9% | -9.89% (active) | 10.9% | 14.3% | -82.8% (active) | 108% | 92% |
| CCOP(=O)(OCC)OC[C@]12CCC(C)(C)C[C@H]1C1=CC[C@@H]3[C@@]4(C)CC[C@H](OP(=O)(OCC)OCC)C(C)(C)[C@@H]4CC[C@@]3(C)[C@]1(C)CC2 | 26.2% | 54.1% | 62.1% | 68.4% | 28.1% | 18.5% | 73.1% | 63.9% |
| CCCc1[nH]c(-c2cc(N)ccc2Cl)c2c1C(=O)CCCC2 | 75.7% | 111% | 99.5% | 105% | 87.1% | 95.2% | 101% | 93.7% |
| COC(=O)c1cccc(NC2=C(Cl)C(=O)C(C)=C(C)C2=O)c1 | -18.1% (active) | 96.2% | 104% | 103% | 82% | 70.1% | 98.2% | 49.2% |
| COc1ccc(C(C)=C(c2ccc(OCCN(C)C)cc2)c2ccc(OCCN(C)C)cc2)cc1 | -60.6% (active) | -27.3% (active) | -75.7% (active) | -65.8% (active) | -67.6% (active) | -81% (active) | -69.4% (active) | -8.05% (active) |
